Source: PubChem BioAssay (The Scripps Research Institute Molecular Screening Center)
This is a sample that favours compounds with a hit; in the whole collection about 3.4% have one here.
TEAD-YAP inh – TEAD-YAP interaction inhibition; AID 1259422; HEK-TIYL cells, TEAD-Gal4/YAP UAS-luciferase luminescence; 1.4% of 640,000 active; inhibition, % at 9.12 µM; in the data active = inhibition above about 32%;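 also: 0% = median of test compound wells and 100% = reference inhibitor wells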
GPR151 activ – activators of human GPR151; Q8TDV0; PathHunter beta-arrestin GPR151 cells, luminescence; activation, % at 11.2 µM; 1% of 650,000 active; AID 1508602; in the data active = activation above about 4.9%;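 also: 0% = median of compound wells and 100% = cells with positive control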
MITF inh – human MITF inhibition, primary screen | AID 1259374 | O75030 | inhibition, % at 2.6 µM | 0.91% of 650,000 active | AlphaScreen MITF homodimerization, bead proximity signal; in the data active = inhibition above about 50%;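 also: 0% = vehicle wells with protein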
Target sequence (O75030 whole entry, looked up): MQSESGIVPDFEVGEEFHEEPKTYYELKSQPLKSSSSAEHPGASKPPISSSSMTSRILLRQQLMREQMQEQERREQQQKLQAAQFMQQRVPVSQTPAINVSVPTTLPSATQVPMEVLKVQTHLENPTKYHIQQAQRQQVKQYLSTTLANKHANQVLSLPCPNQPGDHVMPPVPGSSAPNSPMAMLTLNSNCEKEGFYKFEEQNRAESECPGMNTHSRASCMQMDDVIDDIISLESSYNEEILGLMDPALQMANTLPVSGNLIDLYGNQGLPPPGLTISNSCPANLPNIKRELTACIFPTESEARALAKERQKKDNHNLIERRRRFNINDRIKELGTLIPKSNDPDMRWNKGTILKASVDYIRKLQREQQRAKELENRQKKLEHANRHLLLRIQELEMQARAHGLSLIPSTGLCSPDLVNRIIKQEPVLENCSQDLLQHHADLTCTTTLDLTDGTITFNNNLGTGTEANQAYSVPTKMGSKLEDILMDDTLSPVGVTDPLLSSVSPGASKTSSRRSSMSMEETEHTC
FBW7 activator – activators of human E3 ligase FBW7; Q969H0; AlphaScreen FBW7–phospho-cyclin E peptide binding, activator screen; normalized activity (activation), % at 26.1 µM; 0.13% of 650,000 active; AID 1259310; in the data active = normalized activity above about 1.9%;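 also: purified mutant Fbw7 with reduced substrate affinity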
Starred values were filed as active, the others as inactive.

SMILES | TEAD-YAP inh | GPR151 activ | MITF inh | FBW7 activator
CCN(CC)Cc1c(C(=O)N/N=C/c2ccc(O)c([N+](=O)[O-])c2)nnn1-c1nonc1N | 12 | -1 | 75* | 0
COc1cc(OC)cc(C(=O)Nc2ccc(S(=O)(=O)Nc3nccc(C)n3)cc2)c1 | -13 | 1 | 14 | 2.0*
CC1=CCC(C(=O)O)C(C(=O)Nc2ccc(-c3nc4ccc(C)cc4s3)cc2)C1 (stereo unspecified) | 59* | -3 | -12 | 0
N#Cc1c(NC(N)=S)sc2c1CCCC2 | -10 | -2 | 7 | 0
CCN(CC)C(=O)C1CCCN(c2nc(C)cc(NCCN3CCOCC3)n2)C1 (stereo unspecified) | -5 | 1 | 15 | 0
c1cnc(Nc2nc(NC3CC3)c3ncn(C4CCCCC4)c3n2)cn1 | 42* | 5 | 7 | 0
CC1CCCC(NC(=O)c2ccc3c(c2)[nH]c(=S)n2c4ccccc4nc32)C1C (stereo unspecified) | -10 | -1 | -6 | 0
COc1cc(/C=N/n2cnnc2)cc(Br)c1OCc1ccc(F)cc1 | 1 | 0 | -7 | 0
Nc1ncnc(N/N=C/c2cc([N+](=O)[O-])ccc2OC(F)F)c1[N+](=O)[O-] | -40 | -1 | 4 | 0
Cc1ccccc1Nc1nc(Cl)c(C=O)s1 | 40* | 0 | 6 | 0
COc1ccc(OC)c(C2C(C#N)=C(N)N(N(C)C)C3=C2C(=O)CC(c2ccccc2)C3)c1 (stereo unspecified) | 57* | -1 | 6 | 0
CC(=O)Nc1ccc(Nc2nc(Nc3ccccn3)nc3c2ncn3-c2ccccc2)cc1 | 56* | 2 | -17 | 0
COc1cccc(CN2CCN(C(=O)c3c(OC)cccc3OC)CC2)c1 | 4 | 0 | 17 | 0
Cc1cc(=O)[nH]c(N/N=C/c2ccc(O)c(O)c2O)n1 | -9 | 2 | 100* | -1
Cc1cc2c(cc1S(=O)(=O)C(C)CC(=O)NCc1ccc(Cl)cc1)OCC(=O)N2 (stereo unspecified) | 3 | -1 | -7 | 0
CCOC(=O)c1c(C)[nH]c(C(=O)C(C)Nc2ccc(OC)c(OC)c2)c1C (stereo unspecified) | 43* | -2 | 42 | 0
O=C(CSc1nnnn1-c1ccccc1)Nc1cccc(NC(=O)C23CC4CC(CC(C4)C2)C3)c1 | 72* | -1 | 8 | 0
Cc1ccc(C(=O)Nc2ccc(NC(=O)C(F)(F)F)cc2)cc1 | 56* | -1 | 14 | 0
COc1ccc(C23CC4CC(CC(C4)C2)C3)cc1[N+](=O)[O-] | -1 | 0 | 0 | 0
Cc1ccc(OC(=O)c2ccccc2Cl)c(-n2nc3ccccc3n2)c1 | -20 | -1 | 0 | 7.6*
CC1=CC(C)(C)N(S(=O)(=O)c2ccc(Br)cc2)c2ccc(C)cc21 | 58* | 0 | -12 | 0
COc1cc(/C=N/N=C2\NC(=O)C(CC(=O)O)S2)ccc1OCC(=O)O (stereo unspecified) | 1 | 0 | 10 | 0
CC(C)C(=O)Nc1nnc(SCC(=O)NCc2ccccc2)s1 | 6 | 0 | 12 | 0
OCC1CCCN1c1nc(NCc2nc3ccccc3[nH]2)c2ncn(-c3ccsc3)c2n1 (stereo unspecified) | 72* | 0 | 25 | 0
O=C(CCC(=O)c1ccccc1)NCCOc1ccccc1 | 0 | 4 | 7 | 0
SMILES | TEAD-YAP inh | GPR151 activ | MITF inh | FBW7 activator
COc1ccc(CCn2c(C)c(C(C)=O)c3cc(OC(=O)c4cccc(Cl)c4)ccc32)cc1OC | -6 | -1 | -2 | 0
CCOc1ccc(OCC(=O)Nc2ccc(OC)cc2[N+](=O)[O-])cc1 | 11 | -1 | 13 | 0
CN1CCN(c2cc(-c3ccncc3)nc(-c3ccncc3)n2)CC1 | 38* | -2 | 11 | 0
CCC1CCc2c(sc(NC(=O)C3C4C=CC(C4)C3C(=O)O)c2C(=O)OC)C1 (stereo unspecified) | 56* | -1 | 11 | 0
COc1ccc(Nc2nc(-c3c(C)nc4ncccn34)cs2)cc1 | 58* | 0 | 11 | 0
CNC(=O)c1ccccc1Nc1cc(Nc2ncccc2C)ncc1C(F)(F)F | 40* | -2 | 36 | 0
Cc1c(NCCCO)c([N+](=O)[O-])cc([N+](=O)[O-])c1NCCCN1CCOCC1 | 4 | 0 | 7 | 0
CCCCCN(C(=O)NC(=O)Nc1ccc(I)cc1)S(=O)(=O)c1ccccc1 | 3 | 1 | 1 | 0
CC(C)(C)c1nnc(N/N=C/c2ccc(O)cc2)[nH]c1=O | 14 | 2 | 3 | 0
Fc1cnc(N/N=C\c2ccc(-c3ccccc3)o2)nc1N1CCOCC1 | -20 | 0 | 7 | 0
COc1cccc(C(=O)Nc2cccc(OC(=O)c3cc(S(=O)(=O)N4CCCCC4)ccc3Cl)c2)c1 | 47* | -2 | 16 | 0
CC(C)c1nnc2n1CCN(Cc1cc(Cl)ccc1O)CC2 | 9 | -1 | -3 | 0
CCCC(=O)Nc1ccc(-c2nc3cccnc3s2)cc1 | 15 | -2 | 9 | 0
Cc1nonc1CNC(=O)CCC1(Cc2ccc3ccccc3c2)CCC(=O)N1 (stereo unspecified) | 14 | -1 | 13 | 0
O=C(NCCc1ccc(O)cc1)c1ccnc(N2CCN(c3ccccn3)CC2)c1 | 45* | -1 | -7 | 0
CN(C(=O)c1cccc2ncccc12)c1nc2c(s1)CCc1occc1-2 | -7 | 0 | 12 | 7.5*
O=c1[nH]c(N/N=C/c2ccccc2O)nnc1Cc1ccccc1 | 60* | 4 | 101* | 0
O=C(Nc1ccccc1O)c1cccc(S(=O)(=O)N2CCCCC2)c1 | 5 | 0 | 14 | 1
Cc1cc(S(=O)(=O)Nc2ccc(C(N)=O)cc2)ccc1Br | -5 | -2 | -4 | 0
CCOC(=O)c1ccc(N2N=C(C(F)(F)F)/C(=C/C=C/c3ccco3)C2=O)cc1 | 3 | 0 | 64* | 0
CN(C)c1ccc(-c2nc3ccccc3c(=O)[nH]2)cc1 | 72* | -7 | 7 | 0
CC(C)C(C)(C#N)NC(=O)Cc1cccc2ccccc12 (stereo unspecified) | 6 | 0 | -2 | 0
CCOC(=O)C1=C(N)n2c(s/c(=C\c3ccc(Br)cc3)c2=O)=C(C(=O)OCC)C1c1ccc(Br)cc1 (stereo unspecified) | -4 | 2 | -3 | 0
O=C(Cc1n[nH]c(=O)c2ccccc12)OCC(=O)c1ccc2c(c1)OCCO2 | 50* | -2 | 3 | 0
O=C(c1cc(-c2ccc(O)cc2)on1)N1CCCCC1 | 45* | -1 | 4 | 0
COc1ccc(/C=N/Nc2ccc3ccccc3n2)cc1 | -39 | -1 | -5 | 0
COc1ccc(CN2CCCCC2)cc1OC | 7 | 0 | 9 | 0
COC(=O)C1=CN(CC2CCCO2)C=C(C(=O)OC)C1c1ccc(OCc2ccccc2)c(OC)c1 (stereo unspecified) | -8 | -2 | -18 | 0
COCCCNC(=O)/C(C#N)=C/c1cn(Cc2ccccc2)c2ccccc12 | 44* | 3 | 5 | 1
